From PubChem
Cardiac RTF inh – cardiac RTF calcium sensitivity inhibitors, primary screen, biochemical, IANBD-TnC fluorescence, EC70 calcium; Troponin I, cardiac muscle (Homo sapiens) + Troponin T, cardiac muscle (Homo sapiens) + …; IANBD-labeled cardiac RTF, Ca2+ fluorescence; inhibition, % at 7.15 µM; hit rate 0.12% among 340,000;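 active means inhibition above the mean inhibition of all tested compounds plus 3 SD, cut at about 17% in these data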;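 further: assay run at fixed EC70 calcium of 1.6 mM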
CRFR2-BP antag – antagonists of CRF-BP/CRF-R2 complex, primary screen, cell-based, HEK293, calcium dye fluorescence, uHTS; CRF-induced calcium fluorescence; hit rate 0.59% among 350,000; inhibition, % at 11.8 µM;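 active means inhibition of the ligand-induced calcium signal above about 50% at the single tested concentration, limit read from the data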
cardiac RTF act – cardiac RTF calcium sensitivity activators, primary screen, biochemical, IANBD-TnC fluorescence, EC20 calcium. Troponin I, cardiac muscle (Homo sapiens) + Troponin T, cardiac muscle (Homo sapiens) + …. IANBD-labeled TnC RTF fluorescence at EC20 calcium; 0% EC20 calcium, 100% full calcium. activation, % at 7.2 µM. hit rate 0.24% among 340,000;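 active means activation above the mean over all tested compounds plus 3 SD, cut at about 30% in these data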;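 further: rise in fluorescence read as greater calcium sensitivity of cardiac thin filaments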
CRFR2-BP ag – agonists of CRF-BP/CRF-R2 complex, primary screen, cell-based, HEK293, calcium dye fluorescence, uHTS; CRF-binding protein / CRF receptor 2 complex (human); calcium dye fluorescence (FLIPR); percent of saturating CRF peptide response; activation, % at 13.2 µM; hit rate 0.46% among 350,000; AID 588473, 2011;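 active means activation of at least 50%, plus an integration ratio under a set limit after plate pattern correction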
Large screens that a line does not name were inactive. This is a sample that favours compounds with a hit; in the whole collection about 1.3% have one here.

Cc1cccc(C(=O)OCC(=O)NN2C(=O)NC3(CCC(C)CC3)C2=O)c1O (stereo not given)	none
CC(C)(C)N(Cc1ccc2c(c1)OCO2)C(=O)/C=C\S(=O)c1ccccc1 (stereo not given)	none
O=C(NC12CC3CC(CC(C3)C1)C2)c1cccnc1Cl	none
COc1cc(/C=C2\SC(=S)N(NC(=O)c3ccc(O)c(OC)c3)C2=O)ccc1O	none
COC(=O)C1=C(NC(=O)c2ccccc2C)CCS1	none
Cc1ccc(CN2CCN(/N=C/C(Br)=C\c3ccccc3)CC2)cc1	CRFR2-BP ag 129 (no result: Cardiac RTF inh, cardiac RTF act)
O=C(CSc1ncc(-c2ccccc2)n1C1CCCC1)N1CCc2ccccc21	CRFR2-BP ag 102.0
O=C(Nc1nc2ccc(S(=O)(=O)N3CCCC3)cc2s1)c1ccccn1	CRFR2-BP antag 65
O=C(NNC(=S)NC1CCCCC1)c1sc2ccccc2c1Cl	none
COC(=O)c1c(NC(=O)c2ccco2)sc2c1CCN(C(C)C)C2	CRFR2-BP ag 51.8
NC1=NC[C@@H](CC2CCCCC2)N1CCc1cc(C(F)(F)F)cc(C(F)(F)F)c1	CRFR2-BP ag 78
O=Cc1ccc(-c2nc3ccccc3s2)o1	none
CC(C)(C)CNC(=O)c1cccc2c1C(=O)c1ccc(N3CCCC3)cc1S2(=O)=O	none
Cc1nc(-c2ccc3c(c2)OCCCO3)cs1	none
O=c1c(N=Nc2ccc(O)cc2)c(-c2ccccc2)[nH]n1-c1ccc([N+](=O)[O-])cc1	none
CCN(CC)C(=O)CSc1ncnc2c1nnn2-c1ccc(OC)cc1	CRFR2-BP antag 83.9
O=C(O)c1ccc(NC2=C(Cl)C(=O)c3ccccc3C2=O)cc1	CRFR2-BP antag 101
CC(=O)Nc1cccc(C(=O)OCC(=O)N(c2ccccc2)C2CCS(=O)(=O)C2)c1 (stereo not given)	none
C=CCN1C(=O)c2cccc3c(Br)ccc(c23)C1=O	none
O=C(COC(=O)c1c2c(nc3ccccc13)/C(=C/c1ccco1)CC2)NC1CCCC1	Cardiac RTF inh 17
Oc1[nH]c2ccccc2c1N=Nc1ccccc1	none
Cc1nc(-n2[nH]c3c(c2=O)CCCC3)[nH]c(=O)c1Cc1ccccc1	cardiac RTF act 32.5, CRFR2-BP ag 58.0
CCCCC(=O)Nc1ccc(C(=O)Nc2ccc(OC)cc2[N+](=O)[O-])cc1	cardiac RTF act 81, CRFR2-BP ag 117
CCOc1ccc(NC(=O)C2CCCN(S(=O)(=O)c3c(C)noc3C)C2)cc1 (stereo not given)	none
O=C(Nc1cc(-c2ccccc2)sc1C(=O)O)c1cccc(F)c1	CRFR2-BP antag 72.8
CCN1C(=O)[C@H]2[C@@H](c3ccc(-c4ccc(C(C)=O)cc4)cc3)N3CCCC[C@@]3(C(=O)OC)[C@H]2C1=O	none
O=C(Nc1ncc(S(=O)(=O)c2ccc([N+](=O)[O-])cc2)s1)c1ccccc1F	CRFR2-BP ag 57
COc1ccc(Br)cc1S(=O)(=O)N1CCCc2ccccc21	none
COc1cc(/C=C(\C#N)C(=O)c2ccc(O)c(O)c2)cc(I)c1O	CRFR2-BP ag 187.8
C=CCC[C@@H](Cc1ccc(F)cc1)C(=O)OC[C@@H](Cc1c[nH]c2ccccc12)NC(=O)[C@@H](CC=C)CC(=O)NCCO	none
O=C(Nc1ccc(NC(=O)C2CC2)cc1)c1cccs1	none
CC(C)(C)OC(=O)N1CCCN(C(=O)Nc2cccc(Cl)c2)CC1	CRFR2-BP antag 113 (no result: Cardiac RTF inh, cardiac RTF act)
COc1ccc(NC(=O)CC(=O)Nc2ccc(OC)cc2OC)c(OC)c1	none
CSc1ccc(/C=c2\s/c(=C\C(=O)C(C)(C)C)n(CC(=O)NCCC3=CCCCC3)c2=O)cc1	none
COc1ccc(/C=N/n2cncn2)cc1Cn1nc(C)c([N+](=O)[O-])c1C	none
O=C(NC(C(=O)N/N=C/c1cccnc1)c1n[nH]c(=O)c2ccccc12)c1ccccc1 (stereo not given)	CRFR2-BP ag 96
O=C(NC1CC1)c1cccc2c1C(=O)c1ccc(N3CCC(Cc4ccccc4)CC3)cc1S2(=O)=O	cardiac RTF act 99, CRFR2-BP ag 83
O=[N+]([O-])c1ccc(N2CCN(Cc3ccc(Br)o3)CC2)cc1	none
CC1=C(C(=O)OC2CCCC(C)C2)C(c2ccccc2)NC(=O)N1 (stereo not given)	none
CN(C)CCCNC(=O)c1ccccc1Oc1ccccc1	CRFR2-BP antag 59
COc1ccccc1N1N=C(C(=O)c2ccccc2)C2C(=O)N(c3ccc(Br)cc3)C(=O)C21 (stereo not given)	none (no result: Cardiac RTF inh, cardiac RTF act)
Cc1cc(=O)[nH]c2ccc(S(=O)(=O)NCc3ccccc3)cc12	none
Oc1cc2ccccc2cc1-c1n[nH]c(=S)o1	CRFR2-BP antag 61
COc1cccc(/C=N/c2nc3ccccc3[nH]2)c1O	cardiac RTF act 187
Cc1cc(N(C)C(=O)c2ccc3c(c2)S(=O)(=O)c2cc(Cl)ccc2C3=O)c(C(F)(F)F)o1	none
O=C1C(Cl)=C(Nc2ccccc2)C(=O)c2ccccc21	CRFR2-BP antag 83
CCCN1CCc2c(sc(NC(=O)c3ccc(S(=O)(=O)N4CCN(C(=O)OCC)CC4)cc3)c2C(N)=O)C1	CRFR2-BP ag 108
Cc1ccc(NC(=O)C2=C(c3ccccc3)S(=O)(=O)CCS2(=O)=O)cc1	CRFR2-BP ag 55
O=C(CSc1ccccc1)N(c1ccc(Br)cc1)c1nccs1	CRFR2-BP antag 50
O=C(O)c1ccccc1NC(=O)C1CCN(S(=O)(=O)c2cccc3nsnc23)CC1	none
CC(C)(C)C(=O)NC(=S)NNC(=O)c1sc2ccccc2c1Cl	CRFR2-BP ag 226
CCN(c1ccccc1)c1nc(C#N)nc(N(CC)c2ccccc2)n1	CRFR2-BP antag 82.7
CCCS(=O)(=O)N1CCCC(C(=O)Nc2ccc3c(c2)CCC3)C1 (stereo not given)	none
COc1ccccc1/C=C/C=C1\Oc2c(ccc(O)c2CN2CCN(CCO)CC2)C1=O	cardiac RTF act 239.3, CRFR2-BP ag 59.4
COc1ccc(C(=O)N/N=C/c2sc3ccccc3c2O)cc1	cardiac RTF act 32, CRFR2-BP ag 50
Cc1ccc(S(=O)(=O)N2CCN(C(=O)COc3ccc(C)nc3[N+](=O)[O-])CC2)c(C)c1	CRFR2-BP antag 77.8
COc1ccc(C(=O)NC(=S)NNC(=O)c2ccco2)cc1	none
COc1ccccc1NC(=O)CCSc1nnnn1C	CRFR2-BP ag 121
Cc1ccc(OCC(=O)N2CCN(S(=O)(=O)c3ccc(Cl)cc3)CC2)c([N+](=O)[O-])n1	none
CNC(=O)c1c(NC(=O)c2ccc(S(=O)(=O)N3CCCc4ccccc43)cc2)sc2c1CCN(C)C2	CRFR2-BP ag 159
